Screening data: PubChem BioAssay, National Center for Advancing Translational Sciences (NCATS)
The list is not random: actives were taken first. Their share in the collection is about 7.3%.
FLuc modulator: firefly luciferase modulation, counter-screen for miR-21 project; P08659; purified FLuc, Km substrates, luminescence inhibition; Potency, µM (highest dose often 57.5 µM), inactives show at the top dose activity change, negative = inhibition, most hits filed as inhibitors; 360,000 tested, 6.9% active; AID 588342;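 also: plate controls were vehicle for no effect and reference inhibitor for full effect; nearly all actives have a fitted effect of over 55% in size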
Target sequence (P08659 whole entry, looked up): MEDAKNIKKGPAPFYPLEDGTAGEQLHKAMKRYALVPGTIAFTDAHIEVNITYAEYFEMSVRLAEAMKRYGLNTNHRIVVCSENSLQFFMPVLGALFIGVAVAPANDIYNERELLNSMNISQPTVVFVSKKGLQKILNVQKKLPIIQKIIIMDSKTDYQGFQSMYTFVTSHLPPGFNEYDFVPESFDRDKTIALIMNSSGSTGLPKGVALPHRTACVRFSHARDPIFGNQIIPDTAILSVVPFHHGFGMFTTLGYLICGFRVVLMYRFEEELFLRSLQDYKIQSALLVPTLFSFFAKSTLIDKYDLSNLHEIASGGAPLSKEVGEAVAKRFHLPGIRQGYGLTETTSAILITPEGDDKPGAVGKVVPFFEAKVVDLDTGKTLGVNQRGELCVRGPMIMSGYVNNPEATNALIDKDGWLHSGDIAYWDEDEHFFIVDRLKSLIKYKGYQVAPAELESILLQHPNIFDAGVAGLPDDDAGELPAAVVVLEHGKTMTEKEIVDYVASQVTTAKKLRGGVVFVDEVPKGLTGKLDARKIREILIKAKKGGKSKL
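Purified P. pyralis luciferase (10nM final) with 10uM D-luciferin and 10uM ATP (Km levels) in 50mM Tris acetate pH 7.5, 10mM Mg acetate, 0.01% Tween-20, 0.05% BSA; qHTS 6-point titration, ~60 µM downward; luminescence read.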
NPC1 promoter act: NPC1 promoter activation. 320,000 tested, 2.4% active. Huh7 NPC1 promoter luciferase reporter, 24 h. AID 485313. Potency, µM (highest dose often 9.22 µM), without a hit: at the highest dose activation, usual class: activators; also: % of control where 0% means no effect; nearly all actives have a fitted effect of over 60% in size
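Cells: Huh7 expressing luciferase under the NPC1 promoter, 1500/well. Seeded 2 h, compound added, incubated 24 h at 37 °C. Luciferase reagent, 10 min ambient, then luminescence.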
uPA surface inh: cell surface uPA generation inhibition | cell surface uPA generation assay, qHTS | Potency, µM (top dose mostly 38.3 µM), without a hit: at the top dose activity change, negative = inhibition, hits mostly inhibitors | 330,000 tested, 0.31% active; active = well fitted inhibition curve with a large enough effect; inconclusive = small, poorly fitted or top-dose-only effect; inactive = no such curve, though single readings can be large or run the other way; tested in mouse RAW 264.7 cells; also: % is scaled to controls: 0 for no effect and ±100 for the full control effect; nearly all actives have a fitted effect of over 55% in size
SMN2 splice enh: increases expression of the SMN2 splice variant; AID 1458; Potency, µM (top dose mostly 46.1 µM), without a hit: at the top dose activity change, positive = activation, hits mostly activators; HEK293 SMN2-luciferase splicing reporter, luminescence, 30-36 h; 210,000 tested, 2.8% active; also: % of control where 0% means no effect; nearly all actives have a fitted effect of over 55% in size
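qHTS luciferase splicing reporter: luminescence rises when SMN2 exon 7 is included in transfected HEK293 cells. Compound exposure lasted 30-36 h at 37C, with 4.5 mM final sodium butyrate as control, followed by a ONE-Glo read.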
Rab9 prom act: Rab9 promoter activation. Potency, µM (highest dose often 9.22 µM), without a hit: top-dose activation, negative = inhibition, usual class: activators. Huh7 Rab9 promoter-luciferase reporter, luminescence, 24 h. AID 485297. 320,000 tested, 2.8% active; also: % of control where 0% means no effect; nearly all actives have a fitted effect of over 60% in size
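Cells were plated at 1500 per well in reduced-serum medium with 10% FBS and left 2 h. Compound in DMSO was then added for 24 h at 37 °C. Reporter signal was read by luminescence after 10 min with luciferase detection reagent.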
ELG1 genotoxic: induces genotoxicity in HEK293T cells with luciferase-tagged ELG1; HEK293T ELG1-luciferase reporter, luminescence, 16 h; 330,000 tested, 1.3% active; Potency, µM (highest dose often 46 µM), without a hit: at the highest dose activity change, positive = activation, most hits filed as activators; also: % of control where 0% means no effect; nearly all actives have a fitted effect of over 60% in size
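Screening used a luciferase reporter fused to human ELG1 in HEK293T cells. Luminescence was read on a CCD plate imager after 16 hr exposure and 30 min ONE-Glo incubation.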
* marks the source's active call; other numbers are inactive results; ? = inconclusive; nt = not tested or not shown; [ ] = another dose, or the depositor's remark. Unless noted, calls follow the shape of the dose curve; as a rule, active = well fitted curve in the direction sought with a large enough effect; inconclusive = small, poorly fitted or top-dose-only effect, or another doubt; inactive = no such curve, though single readings can be large; an effect the other way counts as inactive or inconclusive. Potency is read from the fitted curve at half-maximal effect.

SMILES	FLuc modulator	NPC1 promoter act	uPA surface inh	SMN2 splice enh	Rab9 prom act	ELG1 genotoxic
C[C@H](CO)N1C[C@H](C)[C@@H](CN(C)S(C)(=O)=O)Oc2ccc(NC(=O)C3CC3)cc2C1=O	nt	nt	-4%	nt	nt	-2%
CC(=O)NC1=NC(=O)/C(=C/c2cc(C)n(-c3cccc(C(=O)O)c3)c2C)S1	15µM*	-8%	-3%	nt	-7%	0%
CCN1CCN(C(c2ccc(SC)cc2)c2c(O)cc(C)n(CCOC)c2=O)CC1 (configuration not stated)	-17%	nt	nt	nt	nt	nt
COc1ccccc1C(=O)NC(=O)COC(=O)C1CC1C (configuration not stated)	8.5µM*	8%	0%	nt	0%	-7%
COc1ccc(NC(=O)CSc2n[nH]c(-c3ccccc3)n2)cc1S(N)(=O)=O	12µM*	-5%	-8%	nt	2%	2%
CCc1ccc(NC(=O)C(=O)NCC2CCCO2)cc1 (configuration not stated)	?	3.5µM*	-23%	11µM*	1.4µM*	17%
O=C(Cc1ccccc1)Nc1nc(-c2ccc(F)c(F)c2)cs1	?	-4%	5%	nt	9%	-7%
Cc1cc(=O)oc(C)c1C(=O)Nc1ccc2ncccc2c1	-1%	9%	3%	7%	2%	-3%
COc1cc(OC)c(NC(=O)c2noc3c2CSc2ccccc2-3)cc1Cl	-9%	nt	nt	nt	nt	nt
CCOc1ccc(-c2nn(CC(=O)NC3CCCC3)c3c2cnc2ccc(F)cc23)cc1	-2%	nt	nt	nt	nt	nt
O=C(c1cccnc1)N1CCN(c2ccc3ccccc3n2)CC1	3%	0%	-1%	-42%	2%	-1%
CCn1ncc(C(=O)Nc2cccc(Cl)c2)c1C	9.5µM*	3%	-3%	13µM*	?	?
O=C(Nc1cc(Cl)ccc1O)c1cc(-c2ccc3c(c2)OCO3)on1	-16%	nt	nt	?	nt	nt
Cc1ccc(-n2c(C)cc(C(=O)COC(=O)C3=NNC(=O)CC3)c2C)cc1	17µM*	-2%	-4%	-25%	1%	18%
Cn1c(=O)c2c(n3ncnc13)NC(=O)CC2c1cccc(F)c1 (configuration not stated)	7%	nt	nt	-3%	nt	nt
CC1CCC(NC(=O)C(NC(=O)c2ccccc2)C(C)C)CC1 (configuration not stated)	0%	-1%	2%	nt	-5%	0%
CC(C)(C)c1cc(NC(=O)Nc2ccccc2OC(F)(F)F)no1	-2%	2%	-1%	nt	-3%	1%
COc1ccc(N2CCN(c3csc4ccc(Cl)cc4c3=O)CC2)cc1	-20%	nt	nt	nt	nt	nt
COc1ccccc1Nc1nc(-c2ccccc2)c(CC(=O)O)s1	17µM*	nt	nt	12%	nt	nt
CC(=O)Nc1cccc(C(=O)Nc2ccccc2C(=O)O)c1	24µM*	-1%	-1%	5%	8%	-1%
CN1N=C2c3ccccc3CCC2C1c1ccc(Cl)cc1 (configuration not stated)	11µM*	?	0%	nt	?	?
Cc1nc(NC(=O)c2cccnc2)ccc1Br	-18%	16%	1%	0%	23%	?
Cc1cc(O)c(CN2CCN(c3ccccc3)CC2)c2oc(=O)cc(C)c12	-9%	nt	nt	nt	nt	nt
O=C(Cn1c(=O)nc(-c2ccccc2)c2cc(Cl)ccc21)N1CCN(c2ccccc2F)CC1	-1%	nt	nt	nt	nt	nt
Cc1ccc(C(=O)Nc2ccc3c(c2)nc(CCNC(=O)c2ccco2)n3C)cc1	?	3.5µM*	-12%	nt	3.5µM*	?
SMILES	FLuc modulator	NPC1 promoter act	uPA surface inh	SMN2 splice enh	Rab9 prom act	ELG1 genotoxic
Cc1c(NC(=O)c2ccc3c(c2)OCO3)cccc1-c1nc2ccccc2o1	9.5µM*	-4%	5%	-11%	0%	-8%
O=C(CCN1CCC(c2ccccc2)C1)c1cccs1 (configuration not stated)	-3%	3%	-10%	-17%	-5%	-5%
Cc1cc(C(=O)N/N=C/c2ccc([N+](=O)[O-])o2)c(C)o1	5%	-4%	10µM*	nt	-3%	-13%
COc1ccc(Cl)cc1NC(=O)CN(C)C(=O)c1ccc(C)s1	1%	-3%	1%	nt	-4%	-3%
CC1=C(C(=O)Nc2ccc(C)cc2C)C(c2ccccc2F)n2nc(SCC(=O)c3ccc(C)cc3)nc2N1 (configuration not stated)	-5%	nt	nt	nt	nt	nt
COc1ccc(CN2C(=O)c3ccccc3C(/C=N/OCc3ccc(Cl)cc3)C2=O)cc1 (configuration not stated)	21µM*	-4%	10%	-61%	-3%	-8%
COc1ccccc1N1CCN(C(=O)CNC(=O)c2cn(-c3ccccc3OC)c(=O)c3ccccc23)CC1	6.7µM*	7%	-8%	9%	22%	7%
O=C(Nc1ccccc1-c1ccccc1)c1ccc(NC(=O)c2ccco2)cc1	3%	1%	5%	-5%	1%	-17%
Cc1ccc(/C=C2\SC(=O)N(CCC(=O)N3CCN(C)CC3)C2=O)cc1	13µM*	?	-1%	nt	24%	?
O=C(/C=C/c1ccc(F)cc1)Nc1ccc(S(=O)(=O)Nc2ncccn2)cc1	17µM*	-1%	-4%	nt	1%	3%
O=C(CNC(=O)c1cn2ccccc2n1)Nc1ccc(F)c(F)c1	17µM*	?	-10%	nt	2.2µM*	8.2µM*
COc1ccc2nc(NC(=O)CCNC(=O)c3ccccc3Cl)sc2c1	19µM*	16%	2%	16µM*	30%	10%
Cc1ccc(-c2cc(C(=O)Nc3c(C#N)cnn3C)no2)cc1	6.7µM*	15%	?	?	27%	13%
Clc1cncc(Cl)c1N/N=C/c1ccccc1	21µM*	28%	2%	nt	-1%	6%
CCOC(=O)N1CCc2c(sc3c2c(=O)n(-c2ccc(Cl)cc2)c(=O)n3Cc2cccc(OC)c2)C1	-4%	nt	nt	-1%	nt	nt
Cc1ccc(NC(=O)COc2ccc(Br)cc2C)cc1	9.5µM*	18%	1%	-2%	29%	?
CCS(=O)(=O)c1cccc(C(=O)N2CCN(c3nc4c(C)ccc(Cl)c4s3)CC2)c1	-15%	nt	nt	nt	nt	nt
CCOc1ccc(Nc2nc(N)nc(CCl)n2)cc1	3µM*	-43%	-8%	nt	-53%	10%
CCOCCCNC(=O)c1ccc2c(c1)OCO2	?	18%	2%	14µM*	?	10%
O=C(Nc1ccccc1N1CCOCC1)c1cc2c(s1)CCCCC2	4.8µM*	27%	-1%	nt	?	7%
COC(=O)c1ccc(-c2noc(CN(C)CC3CCCCO3)n2)cc1 (configuration not stated)	-4%	7%	4%	10µM*	29%	5%
CCOC(=O)c1ccc(-c2ccc(/C=N/NC(=O)CN(c3ccccc3Br)S(C)(=O)=O)o2)cc1	-17%	?	-1%	11µM*	?	-16%
Cc1cc(C)cc(N2CCn3c2nc2c3c(=O)n(CCc3ccccc3)c(=O)n2C)c1	2%	nt	nt	nt	nt	nt
COc1cc(NC(=O)C2CCCN(S(=O)(=O)c3ccc4c(c3)oc(=O)n4C)C2)c(C(=O)O)cc1OC (configuration not stated)	?	nt	nt	-19%	nt	nt
O=C(c1cc(-c2ccc3c(c2)OCO3)on1)N1CCCCC1	0.85µM*	0.32µM*	-3%	nt	0.5µM*	0.12µM*
